Hits are enriched below; roughly 1.2% of the tested compounds scored in any of these assays.
EphB4 ephrin blk – EphB4-ephrin-B2 interaction antagonists, primary screen, biochemical, TNYL-RAW peptide probe, fluorescence polarization | Ephrin type-B receptor 4 (Homo sapiens), P54760 | EphB4 LBD / TNYL-RAW-Alexa532 peptide | inhibition, % at 7 µM | actives 0.15% (n = 97,000);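 active = inhibition above the screen-wide mean inhibition plus 3 SD, cut at about 15% in these data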;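 note: 0% = DMSO wells and 100% = excess unlabeled TNYL-RAW peptide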
Target sequence (P54760 whole entry, looked up, the tested form may be a part): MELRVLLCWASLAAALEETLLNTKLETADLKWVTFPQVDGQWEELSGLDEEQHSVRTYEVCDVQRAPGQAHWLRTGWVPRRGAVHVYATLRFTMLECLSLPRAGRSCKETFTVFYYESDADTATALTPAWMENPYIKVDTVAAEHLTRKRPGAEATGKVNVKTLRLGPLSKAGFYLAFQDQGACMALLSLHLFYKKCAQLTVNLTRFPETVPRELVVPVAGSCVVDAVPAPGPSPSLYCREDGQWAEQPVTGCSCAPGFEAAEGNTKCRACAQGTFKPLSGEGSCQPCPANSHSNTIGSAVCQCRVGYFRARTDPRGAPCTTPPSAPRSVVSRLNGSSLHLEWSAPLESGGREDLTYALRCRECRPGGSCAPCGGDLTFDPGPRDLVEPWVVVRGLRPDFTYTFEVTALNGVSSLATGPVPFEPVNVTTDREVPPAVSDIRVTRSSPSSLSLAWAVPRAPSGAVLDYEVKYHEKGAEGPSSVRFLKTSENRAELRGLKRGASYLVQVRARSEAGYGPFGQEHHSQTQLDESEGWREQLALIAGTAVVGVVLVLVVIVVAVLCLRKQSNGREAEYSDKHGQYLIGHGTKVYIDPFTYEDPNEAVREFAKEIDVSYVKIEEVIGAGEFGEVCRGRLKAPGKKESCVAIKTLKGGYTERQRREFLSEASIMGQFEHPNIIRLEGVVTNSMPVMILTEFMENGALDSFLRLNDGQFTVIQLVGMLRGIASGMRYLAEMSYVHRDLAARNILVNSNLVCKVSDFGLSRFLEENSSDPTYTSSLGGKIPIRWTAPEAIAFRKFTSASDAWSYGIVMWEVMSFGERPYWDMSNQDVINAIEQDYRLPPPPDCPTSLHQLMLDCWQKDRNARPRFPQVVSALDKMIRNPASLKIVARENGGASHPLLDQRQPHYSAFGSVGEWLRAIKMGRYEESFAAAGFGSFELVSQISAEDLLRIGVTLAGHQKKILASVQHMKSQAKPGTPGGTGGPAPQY
Plk1 PBD FP – Plk1 polo box domain binding inhibitors, primary screen, biochemical, fluorescence polarization; actives 0.13% (n = 97,000); Serine/threonine-protein kinase PLK1 (Homo sapiens), P53350; Plk1 PBD phosphopeptide binding; inhibition, %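 (tested at about 20 µM)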; in the data active = inhibition above about 34%, passing the limit was not always enough
PTPN22 inh 2 – PTPN22 phosphatase inhibitors, primary screen, biochemical, DiFMUP fluorescence, 2 µM; inhibition, % at 2 µM; actives 0.21% (n = 96,000); recombinant LYP catalytic domain; AID 640, 2007;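 active = inhibition at 2 µM at or above a set limit, the screen mean plus 3 SD, cut at about 24% in these data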;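 note: 0% = DMSO with enzyme and 100% = enzyme fully blocked by orthovanadate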
PLK1 kinase inh – human PLK1 kinase inhibitors, primary screen, biochemical, TR-FRET; AID 619, 2007; actives 0.53% (n = 97,000); Serine/threonine-protein kinase PLK1 (Homo sapiens), P53350; recombinant PLK1 kinase, TR-FRET peptide phosphorylation; inhibition, % at 10 µM;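 active = inhibition of 50% or more in the single-concentration screen; inactive = inhibition below 50%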;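 note: 0% = DMSO max control and 100% = H-89 dihydrochloride min control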
PTPN22 act – LYP phosphatase activators, primary screen, biochemical, DiFMUP fluorescence, 2 µM; Tyrosine-protein phosphatase non-receptor type 22 (Homo sapiens), Q9Y2R2; recombinant LYP; 0 = plate median, 100 = signal doubled; activation, % at 2 µM; actives 0.11% (n = 96,000);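 active = activation at 2 µM above a set limit, the mean plus 5 SD, cut at about 37% in these data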
LYP act confirm – retest of PTPN22 activators, confirmation, biochemical, DiFMUP fluorescence, single concentration; shares compounds with PTPN22 act; Recombinant LYP, activation; zero set by plate's median compound well; activation, % at 2 µM; 100 tested, under 10 active; AID 1031, 2008; call rule not given here
* = called active by the depositor.

`CC(C(=O)N1CCN(c2ccc(Cl)cc2)CC1)c1ncc(C(F)(F)F)cc1Cl` (stereo unspecified) gave EphB4 ephrin blk 7, Plk1 PBD FP 1, PTPN22 inh 2 7, PLK1 kinase inh -10 and PTPN22 act -3.
Screening CCCCC(=O)NCCNC(=O)c1cc(OCC(F)(F)F)ccc1OCC(F)(F)F returned EphB4 ephrin blk -2, Plk1 PBD FP 4, PTPN22 inh 2 -41, PLK1 kinase inh 1, PTPN22 act 38* and LYP act confirm -1.
For c1ccc(-c2nnc(SCCC3OCCCO3)o2)cc1 the results were EphB4 ephrin blk 1, Plk1 PBD FP 16, PTPN22 inh 2 -42, PLK1 kinase inh -17, PTPN22 act 47* and LYP act confirm -2.
Screening CCCCCN(C(=O)COC(=O)c1ccc(Br)o1)c1c(N)n(CCCC)c(=O)[nH]c1=O returned EphB4 ephrin blk 2, Plk1 PBD FP -22, PTPN22 inh 2 -1, PLK1 kinase inh -18 and PTPN22 act 0.
`COc1cc(NC(=O)CC2NCCNC2=O)cc(OC)c1` (stereo unspecified) gave EphB4 ephrin blk 4, Plk1 PBD FP 37, PTPN22 inh 2 5, PLK1 kinase inh -10 and PTPN22 act -2.
Screening S=c1[nH]ncn1/N=C/c1ccccc1 returned EphB4 ephrin blk -5, Plk1 PBD FP 1, PTPN22 inh 2 -12, PLK1 kinase inh -6 and PTPN22 act 11.
Screening Cc1cc(F)ccc1NCc1cccnc1 returned EphB4 ephrin blk -1, Plk1 PBD FP 18, PTPN22 inh 2 -36, PLK1 kinase inh -8, PTPN22 act 38* and LYP act confirm 6.
Cc1nc(C)c(C(=O)OCC(=O)N2CCN(c3ccccc3)CC2)s1 was read as EphB4 ephrin blk -11, Plk1 PBD FP 8, PTPN22 inh 2 -37, PLK1 kinase inh -11, PTPN22 act 40* and LYP act confirm 4.
`CC(=C/c1ccccc1)/C=N/n1c(-c2ccco2)n[nH]c1=S` gave EphB4 ephrin blk 4, Plk1 PBD FP 12, PTPN22 inh 2 20, PLK1 kinase inh -4 and PTPN22 act -17.
Screening CCC(=O)NC(C)C(c1cccs1)N1CCN(c2ccccc2)CC1 (stereo unspecified) returned EphB4 ephrin blk 1, Plk1 PBD FP 21, PTPN22 inh 2 -48, PLK1 kinase inh -14, PTPN22 act 43* and LYP act confirm 4.
Screening COC(=O)c1sccc1NC(=O)c1ccc(Cl)s1 returned EphB4 ephrin blk -7, Plk1 PBD FP -7, PTPN22 inh 2 -2, PLK1 kinase inh -8 and PTPN22 act 2.
For COc1ccc(CN2CCc3ccccc3C2)c(OC)c1OC the results were EphB4 ephrin blk 6, Plk1 PBD FP -8, PTPN22 inh 2 10, PLK1 kinase inh -7 and PTPN22 act -8.
CCOc1ccc(CN2CCNC(=O)C2CC(=O)OC)cc1 (stereo unspecified) was read as EphB4 ephrin blk -7, Plk1 PBD FP 19, PTPN22 inh 2 -38, PLK1 kinase inh -8, PTPN22 act 37* and LYP act confirm -5.
For O=C1c2cnc3nc(SCc4ccc(Cl)cc4)nn3c2CC2c3ccccc3CCN12 (stereo unspecified) the results were EphB4 ephrin blk 1, Plk1 PBD FP 13, PTPN22 inh 2 8, PLK1 kinase inh -9 and PTPN22 act -10.
CCOC(=O)CSc1nc(N2CCOCC2)c2c(c1C#N)CC(C)(C)N(C)C2 was read as EphB4 ephrin blk -6, Plk1 PBD FP -7, PTPN22 inh 2 -16, PLK1 kinase inh 0 and PTPN22 act 13.
O=C(CCNS(=O)(=O)c1cccs1)Nc1ccccc1F was read as EphB4 ephrin blk -2, Plk1 PBD FP 6, PTPN22 inh 2 -38, PLK1 kinase inh -9, PTPN22 act 42* and LYP act confirm -4.
For COC(=O)[C@H](Cc1ccccc1)NC(=O)NCc1ccc(S(N)(=O)=O)cc1 the results were EphB4 ephrin blk -8, Plk1 PBD FP -2, PTPN22 inh 2 -48, PLK1 kinase inh -4, PTPN22 act 44* and LYP act confirm 6.
`CNC(=S)N/N=C/c1c(C)nn(-c2ccccc2)c1Cl` gave EphB4 ephrin blk 2, Plk1 PBD FP -13, PTPN22 inh 2 -12, PLK1 kinase inh -7 and PTPN22 act 9.
`O=C(O)CCn1[nH]c(=O)c2ccccc2c1=O` gave EphB4 ephrin blk 9, Plk1 PBD FP 2, PTPN22 inh 2 -36, PLK1 kinase inh -10, PTPN22 act 37* and LYP act confirm 8.
`O=C(c1ccccn1)N(Cc1cc2ccccc2[nH]c1=O)C1CCCCC1` gave EphB4 ephrin blk -5, Plk1 PBD FP 9, PTPN22 inh 2 -40, PLK1 kinase inh -10, PTPN22 act 41* and LYP act confirm -3.
For Cc1nc(SCC(=O)Nc2cc(C)on2)c2c(=O)n(C)c(=O)n(C)c2n1 the results were EphB4 ephrin blk 3, Plk1 PBD FP -15, PTPN22 inh 2 -8, PLK1 kinase inh -8 and PTPN22 act 8.
CCN(CC)c1ccc(NC(=O)Nc2ccccc2C(F)(F)F)cc1 was read as EphB4 ephrin blk -7, Plk1 PBD FP -25, PTPN22 inh 2 7, PLK1 kinase inh -10 and PTPN22 act -4.
Screening COC(=O)c1ccc2c(c1O)C(=O)c1ccccc1C2=O returned EphB4 ephrin blk -1, Plk1 PBD FP -6, PTPN22 inh 2 -48, PLK1 kinase inh -1, PTPN22 act 46* and LYP act confirm 3.
`COc1ccc2[nH]c(=O)c(CN(C(=O)c3ccccn3)C3CCCCC3)cc2c1` gave EphB4 ephrin blk -10, Plk1 PBD FP -17, PTPN22 inh 2 4, PLK1 kinase inh -8 and PTPN22 act -4.
Screening Cc1ccc(C2=[N+]([O-])C3(CCCCC/C3=N\NC(N)=S)N(O)C2(C)C)o1 (stereo unspecified) returned EphB4 ephrin blk -6, Plk1 PBD FP -10, PTPN22 inh 2 -2, PLK1 kinase inh -10 and PTPN22 act 4.
For COc1ccc(NC(=O)CSc2nc(C)c3c(c2C#N)CCCC3)cc1 the results were EphB4 ephrin blk -2, Plk1 PBD FP -17, PTPN22 inh 2 -44, PLK1 kinase inh -11, PTPN22 act 47* and LYP act confirm 3.

Source: PubChem (several laboratories)
